# Source: PubChem
# CtBP-E1A blk – blocks the CtBP interaction with E1A | activity change, % (no concentration beside the values) | 340,000 tested, 0.49% active | AlphaScreen GST-E1A/His-CtBP binding, 1536-well; hits give low values | AID 651724; in the data active = activity change below about -65%; inconclusive = mostly about -30% to -63%
#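 AlphaScreen with 125 nM GST-E1A and 125 nM His-CtBP (5X stocks) in Tris pH 8.0, 300 mM NaCl, BSA, Tween 20, TCEP. Compounds preincubated 2 h at 37 deg C, then glutathione donor/nickel acceptor beads added for 1 h at 37 deg C in dark.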
# Six1-Eya2 blk – inhibitors of human Six1/Eya2 interaction; AlphaScreen GST-Six1/His-Eya2 binding, biochemical; hits give low values; 360,000 tested, 0.56% active; activity change, % (test concentration not listed); Q15475+O00167; AID 651725; in the data active = activity change below about -65%; inconclusive = mostly about -30% to -63%
#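 GST-Six1 + His-Eya2 (5X stock: 250/500 nM); Tris pH 8.0, 300 mM NaCl, 0.05% BSA, 0.02% Tween 20; GSH donor/Ni acceptor beads; 1 h 37 °C dark; AlphaScreen readout.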
# PKM2 act – activators of human pyruvate kinase M2; P14618; purified PKM2, Kinase-Glo ATP luminescence, activation; response scale: 0% is enzyme alone, no compound; Potency, µM (highest dose often 57.5 µM), inactives show top-dose activation, usual class: activators; 260,000 tested, 0.34% active; note: potency is the fitted concentration of half-maximal effect; nearly all actives have a fitted effect of over 55% in size
#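 ATP formation by purified human PK-M2, quantified via coupled luciferase luminescence after 1 h at room temperature with 0.1 mM ADP and 0.5 mM PEP final.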
# RORgamma inh – ROR gamma (mouse) transcription inhibition; 310,000 tested, 5.4% active; AID 2551; Drosophila S2 Gal4-RORgamma UAS-luciferase reporter, 20 h; Potency, µM (doses to about 53.6 µM), for the others: at the highest dose activity change, negative = inhibition, actives largely listed as inhibitors; note: potency is the fitted concentration of half-maximal effect; nearly all actives have a fitted effect of over 60% in size
# Target sequence (P51450 whole entry, looked up, the tested form may be a part): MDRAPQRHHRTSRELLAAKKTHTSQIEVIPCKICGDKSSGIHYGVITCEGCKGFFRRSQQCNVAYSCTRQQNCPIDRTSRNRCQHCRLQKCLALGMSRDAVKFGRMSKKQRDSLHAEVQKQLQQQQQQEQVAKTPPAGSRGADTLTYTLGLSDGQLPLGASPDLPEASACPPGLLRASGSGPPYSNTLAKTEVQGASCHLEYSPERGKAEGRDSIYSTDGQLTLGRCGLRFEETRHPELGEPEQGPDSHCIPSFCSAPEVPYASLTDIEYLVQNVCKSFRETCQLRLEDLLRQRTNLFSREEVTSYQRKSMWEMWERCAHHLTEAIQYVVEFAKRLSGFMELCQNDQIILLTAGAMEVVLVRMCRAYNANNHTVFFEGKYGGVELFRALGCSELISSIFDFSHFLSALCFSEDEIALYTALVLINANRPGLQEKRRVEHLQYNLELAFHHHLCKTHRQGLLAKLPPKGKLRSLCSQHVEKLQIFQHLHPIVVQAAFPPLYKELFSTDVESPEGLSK
#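 Drosophila Schneider cells stably carrying a metallothionein-driven Gal4 DBD–ROR gamma fusion and a UAS-Photinus luciferase reporter were exposed to compound for 1 hr, then induced with copper sulfate (700 uM final) for 20 hr at ambient temperature before luminescence reading.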
# Gal4-VP16 FLuc – Gal4-VP16 reporter inhibition counter-screen; Drosophila S2 Gal4-VP16 UAS-luciferase, luminescence, 20 h; 310,000 tested, 3.5% active; Potency, µM (titrated, usually from 53.6 µM), inactives show at the top dose activity, negative = inhibition, most hits filed as inhibitors;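 note: Gal4-VP16 expression switched on by copper sulfate through the metallothionein promoter; potency is the fitted concentration of half-maximal effect; nearly all actives have a fitted effect of over 50% in size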
# The depositor's hits bear a star; ? = inconclusive; / = not tested or not shown; [ ] = remark or other dose. A selection: hits, their analogues and other compounds. The true share with any hit is near 5.6%. Unless noted, calls come from the whole dose curve; as a rule, active = well fitted curve in the direction sought with a large enough effect; inconclusive = small, poorly fitted or top-dose-only effect, or another doubt; inactive = no such curve, though single readings can be large; an effect the other way counts as inactive or inconclusive. % is set by controls: 0 for no effect and ±100 for the full control effect.
SMILES,CtBP-E1A blk,Six1-Eya2 blk,PKM2 act,RORgamma inh,Gal4-VP16 FLuc
COc1ccc2oc(-c3ccc(O)cc3)cc(=O)c2c1,/,/,/,25µM*,25µM*
O=C(Nc1nnc(-c2ccccc2)s1)c1ccccc1F,-15,1,-17%,13µM*,1%
CCn1nc(C)c(CNC(=O)Nc2ccccc2C(=O)OC)c1C,-20,-15,-1%,33%,8%
Cc1ccccc1OCC(=O)Nc1ccncc1,3,7,0%,?,11µM*
c1ccc(CSc2ncnc3sccc23)cc1,46,28,?,?,29%
Oc1ccc(O)c(/C(=N/Nc2ccccc2)c2ccccc2)c1,/,/,/,-21%,9%
CCOc1nc(Nc2ccc(OC)cc2OC)nc(OCC)n1,/,-1,1%,/,/
S=c1nc(COc2ccccc2)[nH]c2ccccc12,/,-2,/,1.6µM*,18µM*
COc1ccc(NC(=S)Nc2cc(C)ccn2)c(OC)c1,-8,-8,1%,6.3µM*,3.2µM*
c1ccc(Cn2c(-c3cncs3)nc3ccccc32)cc1,-4,0,-12%,-26%,20%
N#Cc1ccc(CN2CCN(C(=O)c3ccc(S(=O)(=O)N4CCCCCC4)cc3)CC2)cc1,/,3,/,/,/
Cc1cc(/C=N/NC(=O)C(=O)NCc2ccccn2)c(C)n1-c1cccc(Br)c1,-12,-14,-1%,0%,-1%
O=C(O)c1ccc(-c2noc(-c3ccccc3F)n2)cc1,/,/,/,/,10µM*
Cc1ccc(NCC(=O)N/N=C/c2ccc(-c3cccc(C(F)(F)F)c3)o2)cc1,7,-15,-15%,?,?
CN1CCN(c2ncc3nc(-c4cccs4)c(=O)n(CCC#N)c3n2)CC1,/,/,/,0.71µM*,6.3µM*
CN(C(=S)Nc1ccc(F)cc1)C1(c2ccccc2Cl)CCCCC1=O (stereo not drawn),2,-1,-1%,8.9µM*,-4%
Brc1ccc(-c2nc(-c3ccccn3)no2)o1,-1,6,-67%,?,7.1µM*
O=C(NC(=S)Nc1cc([N+](=O)[O-])ccc1O)c1cccnc1,/,3,-12%,2µM*,13µM*
CCCCN(CCCC)C(=S)N/N=C/c1c(C)[nH]n(-c2ccccc2)c1=O,-19,-19,-10%,1.6µM*,5µM*
CCCN1/C(=C2/SC(=S)N(CC)C2=O)C=Cc2ccccc21,-70*,-80*,9%,-4%,1%
N#Cc1c(NCc2ccccc2)ccnc1NCc1cccnc1,4,-3,11%,?,10µM*
COc1ccccc1OCc1nc(C#N)c(NCCCn2ccnc2)o1,-4,-1,14%,21%,-13%
Cc1cc(C)cc(C(=O)NCCC(=O)NCc2cc(=O)n(C)c(=O)n2C)c1,4,1,9%[0.46 µM],-9%,-1%
COc1ccc(CC(=O)OC(C)C(=O)Nc2c(C)n(C)n(-c3ccccc3)c2=O)cc1OC (stereo not drawn),5,-3,/,/,/
CC(=O)c1c(C)[nH]c(C(=O)Nc2ccc(C)c(S(=O)(=O)Nc3ccc(C)cc3C)c2)c1C,-22,-12,18µM*,-29%,-29%
SMILES,CtBP-E1A blk,Six1-Eya2 blk,PKM2 act,RORgamma inh,Gal4-VP16 FLuc
CC1(CC(=O)N/N=C/c2cc([N+](=O)[O-])c(O)cc2O)OCCO1,/,-89*,-4%,5.6µM*,?
CC(=O)OC1COC(n2c(O)c(N=NC(N)=S)c3ccccc32)C(OC(C)=O)C1OC(C)=O (stereo not drawn),-4,-9,1%[11.5 µM],6.3µM*,10µM*
COc1ccc(C(=O)Nc2ccc(Cl)c(S(=O)(=O)Nc3ccccc3OC)c2)cc1,-23,-28,2%,6%,?
O=C(CN1C(=O)NC2(CCCCCC2)C1=O)NCCc1ccc(F)cc1,0,6,/,/,/
Cc1cc2c(c(C)c1Cl)C(c1ccc3c(c1)OCO3)CC(O)(c1ccccc1)O2 (stereo not drawn),/,/,/,46%,?
C/C(=N\Nc1nc(-c2ccccn2)nc2ccccc12)c1ccc(F)cc1,/,-7,1%,0.13µM*,1.1µM*
C[C@@H](NC(=O)c1nc[nH]c1C(=O)NCC(=O)OCc1ccccc1)c1ccccc1,0,-8,0%,8.9µM*,?
COc1cccc(N2CCN(C(=O)CCCCCn3c(=S)[nH]c4cc5c(cc4c3=O)OCO5)CC2)c1,3,2,/,2.2µM*,-26%
S=C(N/N=C/c1ccc2ncccc2c1)Nc1cccnc1,-2,-13,-3%,4.5µM*,?
CCc1nc2ccc(C(=O)N3CCN(C(C)=O)CC3)cn2c1N(C)C(=O)c1cccc(OC)c1,6,8,/,/,/
COc1ccc(NC(=S)Nc2ccc(C)c(Cl)c2)cc1OC,8,-12,-11%,?,?
CCc1nnc(NC(=O)c2ccc(Cl)nc2)s1,-6,0,1%,?,-15%
Cc1cc(=O)[nH]c(-n2nc(C)cc2C)n1,-2,-1,-2%,1.6µM*,3.2µM*
CCN1CCN(c2c(/C=C3\SC(=S)N(Cc4ccco4)C3=O)c(C)c(C#N)c(=O)n2C)CC1,-4,-7,7%,7.1µM*,?
CSc1ccc(-c2nc(CSCC(=O)NC3CC3)c(C)o2)cc1,?,-9,-2%[0.46 µM],8.9µM*,?
Cc1cc(NC(=O)CSc2cc(Cl)ccc2Cl)n(-c2ccccc2)n1,/,22,-4%,20%,-5%
COc1ccc(NC(=S)N/N=C/c2ccc(F)cc2)cc1OC,0,-6,4%,0.63µM*,2.5µM*
CC(OC(=O)c1ccc(C(C)(C)C)cc1)C(=O)NC1CCCCC1C (stereo not drawn),0,10,2%,42%,14µM*
Nc1cc(C(=O)OCC(=O)NCCNC(=O)COC(=O)c2ccc(Cl)c(N)c2)ccc1Cl,-2,-8,/,41%,-5%
CC(C)Cc1cc(CN2CCC(CO)(Cc3ccccc3)CC2)[nH]n1,7,5,0%,-1%,-16%
COc1ccc(CCNC(=O)c2c(C)nn(-c3ccccc3)c2Cl)cc1OC,-1,-7,2%,33%,5%
CCCC(=O)N/C(N)=N/c1nc(C)c2cc(C)ccc2n1,-2,-1,-2%,-21%,1%
Cc1ccc(/C=N/NC(=O)c2ccco2)s1,11,-1,-15%,?,-7%
O=S(=O)(Nc1c(F)cccc1F)c1ccc2c(c1)OCCO2,9,11,-4%,-23%,-2%
CC(NC(=O)Cc1ccsc1)c1ccc(Cl)cc1Cl (stereo not drawn),-2,8,/,25%,-13%
